The values that follow come from PubChem BioAssay (NCI).

Among the test systems are SK-MEL-2 melanoma; EKVX NSCLC; SN12C renal; UO-31 renal; TK-10 renal; ACHN renal; A498 renal; CCRF-CEM leukemia; MOLT-4 leukemia; SR leukemia; RPMI-8226 leukemia; OVCAR-8 ovarian; OVCAR-5 ovarian; OVCAR-4 ovarian; SK-OV-3 ovarian; IGROV1 ovarian; OVCAR-3 ovarian; HS 578T breast; NCI/ADR-RES ovarian.
Assay in all cases: NCI-60 one-dose screen, 48 h (100 = growth as untreated, 0 = no growth, -100 = all killed)
Details in all cases: 10 µM unless noted

This is part of a sample that, as a whole, favours compounds with a hit. Of some 83,000 tested, about 20% had one in any assay.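 Results are percent growth after 48 hours of single-concentration exposure. 100 means growth as in untreated cells, lower positive values show inhibition; negative values down to -100 show cell death.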 A number with no mark means an inactive call. Calls of active or inactive are those of the source. The calls were made as follows: active = growth percent below 10; inactive = the rest.

With `COc1cc2c(cc1-c1c(C)noc1C)ncc1nc(C3CCC(F)(F)CC3)n([C@H](C)COC(F)F)c12`, the growth was 65.7% in the assay on SK-MEL-2 melanoma; 48.1% in the assay on EKVX NSCLC; 51% in the assay with SN12C renal; 25.3% with UO-31 renal; 27.1% with TK-10 renal; 37.5% in the assay on ACHN renal. The growth is -22.8% (active) in the assay with A498 renal; 50.3% with CCRF-CEM leukemia; 48.9% in the assay with MOLT-4 leukemia; 22.7% in the assay on SR leukemia; 18.5% in the assay with RPMI-8226 leukemia; 44.3% with OVCAR-8 ovarian. Also, the growth in the assay on OVCAR-5 ovarian is 82.5%; in the assay with OVCAR-4 ovarian, 48.1%; in the assay on SK-OV-3 ovarian it was 10.5%; with IGROV1 ovarian, 40.6%; in the assay on OVCAR-3 ovarian it was 39.6%; with HS 578T breast, 13.9%. The growth in the assay on NCI/ADR-RES ovarian was 40.1%.

On to `COc1ccc(SC2c3cc(OC)c(OC)cc3Oc3nc(N)c(C#N)c(N)c32)cc1` (stereo unspecified), for which the growth was -26.3% (active) in the assay on SK-MEL-2 melanoma; -51.7% (active) with EKVX NSCLC; -90.6% (active) in the assay on SN12C renal; -100% (active) with UO-31 renal; -49.6% (active) with TK-10 renal; -95.6% (active) in the assay with ACHN renal. Besides, the growth with A498 renal is -13.8% (active); in the assay with CCRF-CEM leukemia it was -37.2% (active); with MOLT-4 leukemia, -26.8% (active); in the assay with SR leukemia, -36.2% (active); with RPMI-8226 leukemia, -36.1% (active); in the assay with OVCAR-8 ovarian, -85.4% (active). Besides, the growth is -71.7% (active) in the assay on OVCAR-5 ovarian; -97.1% (active) in the assay with OVCAR-4 ovarian; -81.3% (active) in the assay with SK-OV-3 ovarian; -77.1% (active) in the assay with IGROV1 ovarian; -96.1% (active) with OVCAR-3 ovarian; -2.22% (active) in the assay on HS 578T breast. Also, the growth in the assay with NCI/ADR-RES ovarian was -16.3% (active).

On to `O=C(Cc1ccc(/C=C/C(=O)c2ncc[nH]2)cc1)Nc1ccccc1`, for which the growth in the assay on SK-MEL-2 melanoma is 82.8%; in the assay on EKVX NSCLC, 64.6%; in the assay with SN12C renal, 21.8%; in the assay with UO-31 renal, 31.3%; with TK-10 renal it was 49.1%; in the assay on ACHN renal, 76%. Further, the growth with A498 renal was 83.5%; with CCRF-CEM leukemia it was 3.9% (active); in the assay with MOLT-4 leukemia, 29.1%; in the assay with SR leukemia, 1.14% (active); in the assay with RPMI-8226 leukemia it was -0.0972% (active); in the assay with OVCAR-8 ovarian it was 22.1%. Further, the growth with OVCAR-5 ovarian was 78.5%; in the assay on OVCAR-4 ovarian, 68.2%; with SK-OV-3 ovarian it was 75.9%; in the assay on IGROV1 ovarian, 63.5%; in the assay with OVCAR-3 ovarian, 17.7%; in the assay with HS 578T breast, 80.7%. The growth in the assay with NCI/ADR-RES ovarian is 31.1%.

`CC(=O)c1cc2c(N)c(C(=O)Nc3cccc(F)c3C)sc2nc1C`: the growth with SK-MEL-2 melanoma was 68.5%; in the assay with EKVX NSCLC, 95.7%; in the assay on SN12C renal, 95.1%; with UO-31 renal it was 91.2%; with TK-10 renal, 100%; in the assay on ACHN renal, 89.4%. Also, the growth with A498 renal was 43%; in the assay on CCRF-CEM leukemia, 86.7%; with MOLT-4 leukemia, 79.1%; in the assay with SR leukemia, 63.9%; in the assay on RPMI-8226 leukemia, 86%; in the assay on OVCAR-8 ovarian, 79.6%. The growth with OVCAR-5 ovarian is 110%; in the assay on OVCAR-4 ovarian, 79.8%; in the assay on SK-OV-3 ovarian it was 53.8%; in the assay with IGROV1 ovarian, 94.3%; in the assay on OVCAR-3 ovarian it was 108%; in the assay on HS 578T breast, 80.1%. Also, the growth in the assay with NCI/ADR-RES ovarian is 91.5%.

Turning to `Cc1cc(N2CCCCC2)nc(NC2CCCC(Nc3ccnc4cc(Cl)ccc34)C2)n1` (stereo unspecified), the growth is -77% (active) in the assay on SK-MEL-2 melanoma; 7.48% (active) in the assay on EKVX NSCLC; -74.9% (active) with SN12C renal; -99% (active) with UO-31 renal; -61.8% (active) in the assay on TK-10 renal; -86.2% (active) in the assay with ACHN renal. Moreover, the growth is -29% (active) in the assay with A498 renal; -17.8% (active) with CCRF-CEM leukemia; -28.2% (active) with MOLT-4 leukemia; -53.5% (active) in the assay on SR leukemia; -52.4% (active) in the assay with RPMI-8226 leukemia; -82.9% (active) in the assay on OVCAR-8 ovarian. In addition, the growth in the assay with OVCAR-5 ovarian is 11.2%; with OVCAR-4 ovarian, -38.8% (active); in the assay with SK-OV-3 ovarian it was -71.7% (active); with IGROV1 ovarian it was -33% (active); with OVCAR-3 ovarian it was -69% (active); with HS 578T breast, -48.6% (active). In addition, the growth in the assay on NCI/ADR-RES ovarian was -41.8% (active).

On to `COc1cc(C(=O)Oc2ccccc2OC(=O)c2cc(OC)c(OC)c(OC)c2)cc(OC)c1OC`, for which the growth was 115% with SK-MEL-2 melanoma; 95.7% in the assay with EKVX NSCLC; 98.4% in the assay with SN12C renal; 84.5% with UO-31 renal; 98.4% with TK-10 renal; 93.9% in the assay on ACHN renal. Moreover, the growth in the assay on A498 renal was 108%; in the assay with CCRF-CEM leukemia it was 97.2%; in the assay with MOLT-4 leukemia, 114%; with SR leukemia, 103%; in the assay on RPMI-8226 leukemia it was 76.2%; in the assay with OVCAR-8 ovarian, 92.1%. Also, the growth in the assay on OVCAR-5 ovarian is 97.4%; in the assay on OVCAR-4 ovarian, 105%; with SK-OV-3 ovarian, 84.9%; with IGROV1 ovarian, 101%; with OVCAR-3 ovarian, 97.7%; in the assay on NCI/ADR-RES ovarian it was 95.7%.

For the compound `N#Cc1nnn(-c2ccc(S(N)(=O)=O)cc2)c1NCC(=O)c1ccccc1`, the growth was 97.8% in the assay on SK-MEL-2 melanoma; 90.9% in the assay with EKVX NSCLC; 97.1% in the assay on SN12C renal; 78.9% in the assay with UO-31 renal; 107% in the assay on TK-10 renal; 99.5% with ACHN renal. Also, the growth in the assay with A498 renal is 101%; with CCRF-CEM leukemia, 83.6%; in the assay with MOLT-4 leukemia it was 89.9%; in the assay with SR leukemia it was 90.7%; in the assay with RPMI-8226 leukemia, 87.5%; in the assay with OVCAR-8 ovarian, 91.6%. Besides, the growth in the assay on OVCAR-5 ovarian is 108%; with OVCAR-4 ovarian it was 89.8%; in the assay with SK-OV-3 ovarian, 91.9%; in the assay with IGROV1 ovarian it was 99.5%; in the assay with OVCAR-3 ovarian, 106%; with HS 578T breast, 98.3%. For the same compound, the growth in the assay on NCI/ADR-RES ovarian was 105%.

For `CN1CCN(c2nc(NCCCNc3ccnc4cc(Cl)ccc34)c3ccccc3n2)CC1`, the growth is 80.7% in the assay on SK-MEL-2 melanoma; 77.3% in the assay on EKVX NSCLC; 57.2% in the assay on SN12C renal; 37.3% in the assay on UO-31 renal; 116% in the assay with TK-10 renal; 50% in the assay on ACHN renal. Further, the growth in the assay on A498 renal is 72.1%; with CCRF-CEM leukemia, 18.6%; with MOLT-4 leukemia, 18.6%; in the assay with SR leukemia it was -25.3% (active); in the assay on RPMI-8226 leukemia, 8.13% (active); with OVCAR-8 ovarian, 38.8%. Also, the growth in the assay on OVCAR-5 ovarian was 84.8%; in the assay with OVCAR-4 ovarian it was 59.8%; with SK-OV-3 ovarian, 66.6%; in the assay with IGROV1 ovarian it was 70.7%; in the assay with OVCAR-3 ovarian it was 75.8%; in the assay with HS 578T breast, 79.5%. Also, the growth in the assay with NCI/ADR-RES ovarian was 96.3%.
